The nature of experiment [1]: Validation of Assay for Modulators of Lamin A Splicing (AID 1459; active = well fitted curve in the direction sought with a large enough effect in the signal ratio; the % refers to the signal ratio;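 also: cells exposed to compound for two days before reading; ratio rise marks activators and ratio drop marks inhibitors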). In a few lines: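 Splicing correction read as GFP (500-530 nm) over DsRed2 (575-640 nm) object intensity after 48 h compound exposure of reporter HeLa S3 clones (600 cells/well, 2% FBS medium); ancitabine and cycloheximide titrations, 0.5% DMSO as vehicle.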
Experiment [2] has as its target Alpha-galactosidase A (Homo sapiens) (UniProt P06280). As to the kind of experiment: Counterscreen for Glucocerebrosidase Inhibitors: qHTS Assay for Human alpha-Galactosidase at pH 4.5 (AID 992). The procedure, abridged:
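Concentration-response curves (0.7 nM to 77 uM final) were modeled with the Hill equation to give AC50. Reactions: 2 nM enzyme, 80 uM fluorogenic alpha-galactoside, pH 4.5 citric acid buffer, 20 min, room temperature.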

Experiment [3] concerns the target alpha-glucosidase (Oryza sativa, rice) (UniProt Q653V4). As to the kind of experiment: Counterscreen for Glucocerebrosidase Inhibitors: qHTS Assay for Rice alpha-Glucosidase at pH 5.0 (AID 997). In a few lines:
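Rice alpha-glucosidase (4 nM final) with 400 uM 4-methylumbelliferyl-alpha-D-glucopyranoside in citrate buffer pH 5.0, 20 min at room temperature, stopped at pH 10; fluorescence 365/440 nm, compounds 0.7 nM–77 uM, AC50 from Hill fits.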
In general terms: Counterscreens check selectivity or assay interference.

A short description of experiment [4]: Cell Viability - LYMP2-025 (AID 976). Also: series mostly up to about 92 µM. In a few lines:
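Seed 2500 LYMP2-025 cells/well; 5 hr at 37 C; add compound; 24 hr at 37 C; add CellTiter-Glo; 30 min RT; read luminescence. AC50 from Hill-modelled concentration-response.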

A short description of experiment [5]: Cell Viability - LYMP2-002 (AID 977). Also: series mostly up to about 92 µM. The procedure, abridged: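 Human lymphoblastoid LYMP2-002 cells, 2500 per well, exposed to compounds for 24 h at 37 C in complete medium; viability read as intracellular ATP by CellTiter-Glo luminescence, AC50 from Hill fits.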
The nature of experiment [6]: Cell Viability - LYMP2-006 (AID 978). Also: series mostly up to about 92 µM; nearly all actives have a fitted effect of over 60% in size. The procedure, abridged:
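Potency values are Hill-fit AC50s for decreases in intracellular ATP (CellTiter-Glo luminescence). LYMP2-006 lymphoblastoid cells, 2500 per well, were exposed to compound in complete culture medium for 24 hr at 37 C.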

Experiment [7] is described as follows: Cell Viability - LYMP2-007 (AID 979).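 Also: cells exposed to compound for 24 h before reading; nearly all actives have a fitted effect of over 60% in size.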 Also: potency is read from the fitted curve at half-maximal effect. The procedure, abridged: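 Luminescent ATP signal (CellTiter-Glo) serves as the viability read-out after 24 hr compound treatment of lymphoblastoid cells in complete medium at 37 C. Concentration-response data were fitted to the Hill equation to give AC50 values.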
The nature of experiment [8]: Cell Viability - LYMP2-008 (AID 980). Also: nearly all actives have a fitted effect of over 60% in size. In a few lines: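 qHTS, human lymphoblastoid line, 2500 cells/well; 5 hr preincubation, 24 hr compound, 37 C. CellTiter-Glo ATP luminescence. AC50 via Hill equation. Tetraoctylammonium bromide positive control.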
Experiment [9] can be described thus: Cell Viability - LYMP2-010 (AID 981). Also: nearly all actives have a fitted effect of over 55% in size. Also: potency is read from the fitted curve at half-maximal effect. The procedure, abridged: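 Luminescent ATP signal (CellTiter-Glo) served as the viability read-out. Cells of the human lymphoblastoid line were treated with compound over a concentration range for 24 hours at 37 C, and AC50 values came from Hill-equation modeling.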
Experiment [10] can be described thus: Cell Viability - LYMP2-012 (AID 982).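 Also: cellular ATP by luciferase luminescence where a drop means cytotoxicity; cells exposed to compound for one day before reading; nearly all actives have a fitted effect of over 55% in size.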 Also: potency is read from the fitted curve at half-maximal effect.
Experiment [11] can be described thus: Cell Viability - LYMP2-014 (AID 983). Also: series mostly up to about 92 µM; nearly all actives have a fitted effect of over 50% in size. The procedure, abridged: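 Luminescent ATP signal (CellTiter-Glo, 30 min at room temperature) serves as the viability read-out after 24 hr compound exposure at 37 C. Cells were seeded at 2500 per well and settled 5 hr beforehand.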
A short description of experiment [12]: Cell Viability - LYMP2-016 (AID 984). Also: nearly all actives have a fitted effect of over 55% in size. The procedure, abridged:
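Cytotoxicity was scored by luminescent ATP content (CellTiter-Glo) after 24 h compound exposure at 37 C of a human lymphoblastoid line at 2500 cells/well. Concentration-response data were fitted to the Hill equation for AC50.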

Experiment [13] can be described thus: Cell Viability - LYMP2-018 (AID 985). Also: nearly all actives have a fitted effect of over 50% in size. In a few lines:
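Luminescent ATP signal (CellTiter-Glo, read after 30 min at room temperature) reports viable cells after 24 hr compound treatment at 37 C. Concentration-response data were fitted to the standard Hill equation for AC50.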

A short description of experiment [14]: Cell Viability - LYMP2-020 (AID 986). Also: series mostly up to about 92 µM; nearly all actives have a fitted effect of over 55% in size. In a few lines:
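Luminescent ATP signal (CellTiter-Glo, 30 min at room temperature) is the read-out after 24 h compound treatment of lymphoblastoid cells at 37 C. AC50 values come from Hill-equation fits across concentrations.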

Experiment [15] is described as follows: Cell Viability - LYMP2-022 (AID 987). Also: nearly all actives have a fitted effect of over 55% in size. Also: potency is read from the fitted curve at half-maximal effect. The procedure, abridged: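 qHTS: human lymphoblastoid cells 2500/well; 5 hr 37 C; cpd added; 24 hr 37 C; CellTiter-Glo, 30 min RT; luminescence. AC50 via Hill fit; tetraoctylammonium bromide positive ctrl.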
Experiment [16] can be described thus: Cell Viability - LYMP2-024 (AID 988). Also: nearly all actives have a fitted effect of over 60% in size. Also: potency is read from the fitted curve at half-maximal effect. In a few lines:
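Steps: seed 2500 cells/well, 5 hr 37 C; add compound, 24 hr 37 C; add CellTiter-Glo, 30 min room temperature; read luminescence. AC50 derived by Hill modelling of concentration-dependent ATP loss.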

Experiment [17] is described as follows: Cell Viability - LYMP2-026 (AID 989). Also: nearly all actives have a fitted effect of over 50% in size. In a few lines:
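Luminescent ATP signal (CellTiter-Glo, 30 min room temperature) measures viable lymphoblastoid cells after 24 hr compound treatment at 37 C. Decreased ATP reflects acute toxicity; AC50 values come from Hill-equation modeling.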

The nature of experiment [18]: Cell Viability - LYMP1-002 - Assay at 24 hr (AID 993). In a few lines: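 Cells plated 2500/well, 5 hr 37 C; compounds added, 24 hr 37 C; CellTiter-Glo added, 30 min RT; luminescence read. Tetraoctylammonium bromide positive control. Hill-equation AC50.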
Experiment [19] in a line: Cell Viability - LYMP1-002 - Assay at 40 hr (AID 994). Also: nearly all actives have a fitted effect of over 60% in size. In a few lines: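 Luminescent ATP signal served as the viability readout, with decreases taken as toxicity. Cells were treated with compounds across a concentration range for 40 hours at 37 C, and AC50 values came from standard Hill modeling.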
Experiment [20] has as its target Alpha-galactosidase (Coffea arabica) (UniProt Q42656). The experiment in a line: Counterscreen for Glucocerebrosidase Inhibitors: qHTS Assay for Coffee Bean alpha-Galactosidase at pH 5.9 (AID 998). The procedure, abridged:
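Green coffee bean enzyme (2 nM) with 4-methylumbelliferyl alpha-D-galactopyranoside (80 uM) in 50 mM citric acid, 0.005% Tween-20, pH 5.9, 20 min at room temperature; compounds 0.7 nM–77 uM. Stopped at pH 10, fluorescence Ex365/Em440; Hill-fit AC50.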

Structures are written as SMILES. Results filed as inconclusive are left out. The source made the active and inactive calls. Unless noted, calls follow the shape of the dose curve; as a rule, active = well fitted curve in the direction sought with a large enough effect; inconclusive = small, poorly fitted or top-dose-only effect, or another doubt; inactive = no such curve, though single readings can be large; an effect the other way counts as inactive or inconclusive.

Alpha-galactosidase A (Homo sapiens), sequence (P06280 whole entry, looked up): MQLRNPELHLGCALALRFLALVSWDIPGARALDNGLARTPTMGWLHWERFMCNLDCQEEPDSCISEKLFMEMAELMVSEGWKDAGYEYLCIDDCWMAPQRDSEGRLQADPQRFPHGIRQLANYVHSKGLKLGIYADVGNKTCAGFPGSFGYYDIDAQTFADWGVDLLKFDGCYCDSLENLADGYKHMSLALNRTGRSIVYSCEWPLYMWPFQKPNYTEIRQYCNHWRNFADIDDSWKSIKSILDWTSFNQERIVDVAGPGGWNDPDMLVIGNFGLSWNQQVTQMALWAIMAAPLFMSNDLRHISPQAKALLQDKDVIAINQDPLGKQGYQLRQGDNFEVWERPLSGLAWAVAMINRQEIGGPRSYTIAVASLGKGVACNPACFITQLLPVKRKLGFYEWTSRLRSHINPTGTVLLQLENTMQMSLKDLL
Alpha-galactosidase (Coffea arabica), sequence (Q42656 whole entry, looked up): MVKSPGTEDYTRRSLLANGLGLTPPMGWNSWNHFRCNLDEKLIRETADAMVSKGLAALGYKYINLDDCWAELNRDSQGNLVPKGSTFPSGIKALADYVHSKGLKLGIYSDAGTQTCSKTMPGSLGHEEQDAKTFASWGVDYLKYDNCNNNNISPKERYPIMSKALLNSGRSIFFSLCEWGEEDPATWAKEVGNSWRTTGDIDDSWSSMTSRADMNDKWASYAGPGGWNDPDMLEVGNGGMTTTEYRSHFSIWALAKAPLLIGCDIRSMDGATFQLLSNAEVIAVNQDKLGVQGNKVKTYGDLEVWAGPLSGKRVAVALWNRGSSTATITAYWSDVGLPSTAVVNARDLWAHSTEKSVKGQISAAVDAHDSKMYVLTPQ

As to `COc1ccc2c(c1)C13CCCCC1C(C2)N(C)CC3` (stereo unspecified), the result in [1] was inactive.

Turning to `N[C@@]1(C(=O)O)CC[C@@H](C(=O)O)C1`, the result in experiment [1] was inactive.

Take `CC(=O)NBr`: the call in experiment [2], in [3] and in [1] was inactive.

For the compound `Cc1[nH]c2ccc(O)cc2c1CCN`, the compound was called inactive in experiment [2], in experiment [3] and in experiment [1].

Regarding `NNC(N)=O`, the Potency entry in [4], in experiment [5], in [6], in experiment [7], in experiment [8] and in experiment [9] was “inactive” each time. Also, the Potency result in [10], in experiment [11], in experiment [12], in experiment [13], in [14] and in experiment [15] was “inactive” throughout. The Potency entry in experiment [16], in experiment [17], in experiment [18] and in [19] was “inactive” in each case. The compound was classed as inactive in experiment [2], in experiment [3] and in experiment [1].

For `CCCN(CCC)[C@@H]1CCc2cccc(O)c2C1`, the compound was classed as inactive in [2], in experiment [3] and in experiment [1].

On to `COc1cc(CC(C)N)c(OC)cc1I` (stereo unspecified), for which the outcome in [1] was inactive.

As for `CC(Cc1ccc(OCC(=O)O)cc1)NCC(O)c1cccc(Cl)c1` (stereo unspecified), the result in experiment [1] was inactive.

Consider `NNC(=O)c1ccc(O)cc1`, for which the call in experiment [2], in [3] and in experiment [1] was inactive.

Consider `N#CC(C#N)=Cc1cc(O)c(O)c(O)c1`, for which the result in [2], in experiment [3] and in experiment [1] was inactive.

On to `C[N+]1(C)CCN(c2ccccc2)CC1`, for which the compound was classed as inactive in [2], in [3] and in experiment [1].

Regarding `Clc1cc(I)cc(Cl)c1NC1=NCCN1`, the result in [2], in [3] and in experiment [1] was inactive.

With `CCCN(CCC)CCc1c[nH]c2ccc(C(N)=O)cc12`, the call in experiment [2], in experiment [3] and in [1] was inactive.

Consider `C[N+](C)(C)CC#CCOC(=O)Nc1cccc(Cl)c1`, for which the outcome in experiment [2], in experiment [3] and in experiment [1] was inactive.

Regarding `C#CCN[C@H](C)Cc1ccccc1`, the result in [1] was inactive.

With `CP(=O)(O)C1=CCNCC1`, the result in [2], in experiment [3] and in experiment [1] was inactive.

Take `CCCN(CCC)[C@H]1CCc2c(F)ccc(O)c2C1`: the call in experiment [2], in experiment [3] and in [1] was inactive.

As for `C[C@@H]1O[C@H](C[N+](C)(C)C)CS1`, the result in experiment [2], in experiment [3] and in experiment [1] was inactive.

For `Oc1ccc2c3c1O[C@H]1c4oc5ccccc5c4C[C@@]4(O)C(C2)N(CC2CC2)CCC314` (stereo partly specified), the compound was called inactive in experiment [1].

Turning to `O=C1C=CC(=O)C=C1`, the Potency entry in experiment [4], in [5], in experiment [11], in experiment [12], in experiment [17] and in [18] was “inactive” each time. In experiment [19], the Potency entry was “inactive”. The Potency is 50.1 µM (active) in experiment [7]; 39.8 µM (active) in [9]; 39.8 µM (active) in [10]; 39.8 µM (active) in [15]; 31.6 µM (active) in experiment [16]. Further, the outcome in [2], in experiment [3] and in experiment [1] was inactive.

Regarding `CC12NC(Cc3ccccc31)c1ccccc12` (stereo unspecified), the result in [1] was inactive.

`COc1ccc2c(c1OC)C(=O)OC2C1c2cc3c(cc2CCN1C)OCO3` (stereo unspecified): the Potency result in [4], in [5], in experiment [6], in [7], in [8] and in [9] was “inactive” each time. The Potency result in experiment [10], in experiment [11], in [12], in experiment [13], in experiment [14] and in experiment [15] was “inactive” in each case. For the same compound, the Potency entry in experiment [16], in experiment [17], in experiment [18] and in experiment [19] was “inactive” throughout. Moreover, the result in [1] was inactive.

Regarding `NCCc1c[nH]c2ccc(C(N)=O)cc12`, the compound was classed as inactive in [2], in experiment [3] and in [1].

As to `NCCCP(=O)(O)O`, the outcome in experiment [2], in [3] and in experiment [1] was inactive.

Take `O=S1(=O)N(CCN2CC=C(c3c[nH]c4cc(F)ccc34)CC2)c2cccc3c2N1CCC3`: the outcome in experiment [2], in experiment [3] and in experiment [1] was inactive.

As for `NC(=O)COc1c(F)cc(SCCNS(=O)(=O)c2ccccc2)cc1F`, the result in [2], in experiment [3] and in [1] was inactive.

As for `CC(N)Cc1c[nH]c2ccc(O)cc12` (stereo unspecified), the compound was called inactive in experiment [1].

Regarding `NC(=O)c1cc(N2CC2)c([N+](=O)[O-])cc1[N+](=O)[O-]`, the result in experiment [2], in experiment [3] and in [1] was inactive.

On to `O=c1c2ccccc2[se]n1-c1ccccc1`, for which the compound was called inactive in [2], in [3] and in experiment [1].

For the compound `C[N+](C)(C)CC#CCN1CCCC1=O`, the result in experiment [2], in [3] and in experiment [1] was inactive.

`CN(N=O)c1ccc(O)c(O)c1`: the result in [2], in experiment [3] and in experiment [1] was inactive.

Consider `OCc1cnc[nH]1`, for which the compound was called inactive in experiment [2], in [3] and in [1].

With `O=CC=O`, the Potency entry in [4], in experiment [5], in experiment [6], in [7], in experiment [8] and in experiment [9] was “inactive” each time. Besides, the Potency entry in experiment [10], in [11], in experiment [12], in experiment [13], in experiment [14] and in [15] was “inactive” in each case. In addition, the Potency entry in experiment [16], in experiment [17], in [18] and in [19] was “inactive” each time.

On to `c1ccc2c(N3CCNCC3)cccc2c1`, for which the outcome in [2], in experiment [3], in experiment [20] and in experiment [1] was inactive.

On to `c1ccc2cc(CC3=NCCN3)ccc2c1`, for which the compound was classed as inactive in experiment [2], in experiment [3] and in experiment [1].

Turning to `CCOC(=O)c1ccccc1C(=O)OCC`, the Potency result in experiment [4], in [5], in experiment [6], in experiment [7], in experiment [8] and in [9] was “inactive” in each case. For the same compound, the Potency result in [10], in experiment [11], in experiment [12], in [13], in [14] and in experiment [15] was “inactive” throughout. Further, the Potency result in [16], in [17], in [18] and in [19] was “inactive” in each case.

Source of the values: PubChem BioAssay (NCATS).
